# Assay results reported in paper PMC9838217, “Structure of SALL4 zinc finger domain reveals link between AT-rich DNA binding and Okihiro syndrome”.
# Changes are numbered by the printed parent chain.
# Experiments:
# Assay in all cases: HT-SELEX; high values mean tight binding
# Details in all cases: protein: recombinant; vector His6-GST; dsDNA, one strand shown
# SALL4 ZFC4 WT (HT-SELEX) = target: T1, SALL4 ZFC4 WT (HT-SELEX) (Mus musculus, UniProt Q8BX22 870-940)
# T1 sequence: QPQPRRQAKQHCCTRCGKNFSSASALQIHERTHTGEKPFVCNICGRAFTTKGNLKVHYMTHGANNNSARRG
# Outline: (§1)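 Library DNA (1.5 µg in cycle one, 200 ng in later cycles) was incubated with 1 µg of purified recombinant mouse SALL4 zinc finger cluster 4, residues 870–940, in 100 µl buffer (10 mM Tris–HCl pH 7.5, 50 mM NaCl, poly(dI-dC), DTT) at room temperature for 10 min. Up to 6 rounds of Ni2+ bead capture, washing, PCR amplification and reselection were run in triplicate. Reads from MiSeq sequencing were scanned for 6-mers. For each canonical k-mer, binding signal is its read fraction as fold change versus the original random library.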
# [1] = target: T2, SALL4 ZFC4 R900W (HT-SELEX) (Mus musculus, UniProt Q8BX22 870-940, R900W)
# T2 sequence: T1 sequence with R31W
# Outline: as §1
# [2] = target: T3, SALL4 ZFC4 G921D (HT-SELEX) (Mus musculus, UniProt Q8BX22 870-940, G921D)
# T3 sequence: T1 sequence with G52D
# Outline: as §1
Sequence,binding signal (SALL4 ZFC4 WT (HT-SELEX)),binding signal [1],binding signal [2]
ATGTCG,0.521 ± 0.0491 fold-change vs cycle 0,0.603 ± 0.00997 fold-change vs cycle 0,0.73 ± 0.0508 fold-change vs cycle 0
TAGGAA,1.42 ± 0.0275 fold-change vs cycle 0,1.51 ± 0.0439 fold-change vs cycle 0,1.41 ± 0.0855 fold-change vs cycle 0
ATAATA,4.87 ± 0.591 fold-change vs cycle 0,2.66 ± 0.215 fold-change vs cycle 0,2.24 ± 0.293 fold-change vs cycle 0
CGAAAA,0.827 ± 0.0572 fold-change vs cycle 0,0.851 ± 0.0107 fold-change vs cycle 0,0.912 ± 0.0336 fold-change vs cycle 0
CCCCTA,0.489 ± 0.0364 fold-change vs cycle 0,0.584 ± 0.015 fold-change vs cycle 0,0.638 ± 0.0291 fold-change vs cycle 0
GCCTGA,0.303 ± 0.0278 fold-change vs cycle 0,0.386 ± 0.0159 fold-change vs cycle 0,0.497 ± 0.0446 fold-change vs cycle 0
ACATCC,0.877 ± 0.0368 fold-change vs cycle 0,0.969 ± 0.0252 fold-change vs cycle 0,0.991 ± 0.0197 fold-change vs cycle 0
ATTAGC,1.14 ± 0.0454 fold-change vs cycle 0,1.18 ± 0.016 fold-change vs cycle 0,1.2 ± 0.034 fold-change vs cycle 0
GTTTTA,1.65 ± 0.0877 fold-change vs cycle 0,1.66 ± 0.0685 fold-change vs cycle 0,1.54 ± 0.113 fold-change vs cycle 0
CCGAGA,0.385 ± 0.0394 fold-change vs cycle 0,0.459 ± 0.0241 fold-change vs cycle 0,0.548 ± 0.059 fold-change vs cycle 0
CTTCCA,0.834 ± 0.0174 fold-change vs cycle 0,0.975 ± 0.0211 fold-change vs cycle 0,1.02 ± 0.0304 fold-change vs cycle 0
CAACTC,0.778 ± 0.0269 fold-change vs cycle 0,0.92 ± 0.0298 fold-change vs cycle 0,0.994 ± 0.018 fold-change vs cycle 0
GGTAGA,0.746 ± 0.0282 fold-change vs cycle 0,0.849 ± 0.0219 fold-change vs cycle 0,0.892 ± 0.0246 fold-change vs cycle 0
ATGAGC,0.659 ± 0.0207 fold-change vs cycle 0,0.736 ± 0.0172 fold-change vs cycle 0,0.836 ± 0.0347 fold-change vs cycle 0
ACATAT,2.28 ± 0.213 fold-change vs cycle 0,1.97 ± 0.122 fold-change vs cycle 0,1.75 ± 0.16 fold-change vs cycle 0
GCAAGA,0.671 ± 0.0141 fold-change vs cycle 0,0.766 ± 0.0335 fold-change vs cycle 0,0.825 ± 0.0528 fold-change vs cycle 0
AGATTA,2.21 ± 0.147 fold-change vs cycle 0,2.14 ± 0.14 fold-change vs cycle 0,1.86 ± 0.198 fold-change vs cycle 0
CCACGA,0.33 ± 0.0384 fold-change vs cycle 0,0.407 ± 0.011 fold-change vs cycle 0,0.515 ± 0.0508 fold-change vs cycle 0
CACTGG,0.426 ± 0.00956 fold-change vs cycle 0,0.508 ± 0.0154 fold-change vs cycle 0,0.615 ± 0.0147 fold-change vs cycle 0
GGAACA,0.762 ± 0.0355 fold-change vs cycle 0,0.882 ± 0.0371 fold-change vs cycle 0,0.956 ± 0.0475 fold-change vs cycle 0
ACCAGC,0.312 ± 0.0135 fold-change vs cycle 0,0.369 ± 0.00921 fold-change vs cycle 0,0.497 ± 0.0437 fold-change vs cycle 0

Sequence,binding signal (SALL4 ZFC4 WT (HT-SELEX)),binding signal [1],binding signal [2]
CGAAAC,0.59 ± 0.0153 fold-change vs cycle 0,0.676 ± 0.0229 fold-change vs cycle 0,0.748 ± 0.0402 fold-change vs cycle 0
CAGGTC,0.406 ± 0.041 fold-change vs cycle 0,0.487 ± 0.0258 fold-change vs cycle 0,0.603 ± 0.0536 fold-change vs cycle 0
GAGTAA,1.45 ± 0.0607 fold-change vs cycle 0,1.57 ± 0.0835 fold-change vs cycle 0,1.43 ± 0.106 fold-change vs cycle 0
AGCACA,0.64 ± 0.039 fold-change vs cycle 0,0.77 ± 0.0406 fold-change vs cycle 0,0.894 ± 0.0466 fold-change vs cycle 0
CTAGAG,0.862 ± 0.0503 fold-change vs cycle 0,1 ± 0.0918 fold-change vs cycle 0,1.03 ± 0.068 fold-change vs cycle 0
AACACA,1.18 ± 0.0535 fold-change vs cycle 0,1.29 ± 0.058 fold-change vs cycle 0,1.27 ± 0.0417 fold-change vs cycle 0
TCGAGA,0.763 ± 0.0625 fold-change vs cycle 0,0.863 ± 0.0493 fold-change vs cycle 0,0.945 ± 0.0348 fold-change vs cycle 0
ATGAAG,1.56 ± 0.0293 fold-change vs cycle 0,1.68 ± 0.108 fold-change vs cycle 0,1.51 ± 0.124 fold-change vs cycle 0
TAGCCA,0.536 ± 0.0328 fold-change vs cycle 0,0.614 ± 0.0132 fold-change vs cycle 0,0.733 ± 0.0537 fold-change vs cycle 0
ATTCGA,1.07 ± 0.0464 fold-change vs cycle 0,1.15 ± 0.0515 fold-change vs cycle 0,1.2 ± 0.0363 fold-change vs cycle 0
CACCTG,0.456 ± 0.0357 fold-change vs cycle 0,0.549 ± 0.0259 fold-change vs cycle 0,0.631 ± 0.0331 fold-change vs cycle 0
ACTCCC,0.553 ± 0.0252 fold-change vs cycle 0,0.612 ± 0.0294 fold-change vs cycle 0,0.716 ± 0.0322 fold-change vs cycle 0
CAATCA,1.31 ± 0.0592 fold-change vs cycle 0,1.41 ± 0.0553 fold-change vs cycle 0,1.4 ± 0.0622 fold-change vs cycle 0
TGGCAA,0.479 ± 0.0154 fold-change vs cycle 0,0.535 ± 0.0186 fold-change vs cycle 0,0.673 ± 0.0414 fold-change vs cycle 0
TAGCTA,1.22 ± 0.05 fold-change vs cycle 0,1.3 ± 0.064 fold-change vs cycle 0,1.29 ± 0.0827 fold-change vs cycle 0
AACGAA,1.15 ± 0.0599 fold-change vs cycle 0,1.28 ± 0.0641 fold-change vs cycle 0,1.24 ± 0.054 fold-change vs cycle 0
AGAGGG,0.489 ± 0.0115 fold-change vs cycle 0,0.556 ± 0.0501 fold-change vs cycle 0,0.655 ± 0.0298 fold-change vs cycle 0
AACCGA,0.657 ± 0.0177 fold-change vs cycle 0,0.7295 ± 0.00455 fold-change vs cycle 0,0.812 ± 0.0455 fold-change vs cycle 0
CCTTTC,0.765 ± 0.031 fold-change vs cycle 0,0.942 ± 0.0414 fold-change vs cycle 0,0.934 ± 0.0409 fold-change vs cycle 0
AGGCTC,0.313 ± 0.0334 fold-change vs cycle 0,0.399 ± 0.014 fold-change vs cycle 0,0.546 ± 0.0493 fold-change vs cycle 0
ACGAAG,0.736 ± 0.0281 fold-change vs cycle 0,0.869 ± 0.0387 fold-change vs cycle 0,0.9 ± 0.0184 fold-change vs cycle 0
